# Experimental data from article PMC11062922 (Nature Chemical Biology, 2023).
# Tests used:
# [1] = test system: NUAK1; conditions: compound concentrations:3nM, 10nM, 30nM, 100nM, 300nM, 1000nM, 3000nM, 30000nM,R2:0.91267183430565202,slope:2.53834648929845,EC50 Standard Error, by the legend:Standard error of the EC50 estimation as provided by the drc package.
# [2] = test system: PAK4; conditions: compound concentrations:3nM, 10nM, 30nM, 100nM, 300nM, 1000nM, 3000nM, 30000nM,R2:0.99818475591728295,slope:0.99089042450123299,EC50 Standard Error, by the legend:Standard error of the EC50 estimation as provided by the drc package.
# [3] = test system: PDPK1;PDPK2P; conditions: compound concentrations:3nM, 10nM, 30nM, 100nM, 300nM, 1000nM, 3000nM, 30000nM,R2:0.91971580292243504,slope:1.29280126727837,EC50 Standard Error, by the legend:Standard error of the EC50 estimation as provided by the drc package.
# [4] = test system: PHKG2; conditions: compound concentrations:3nM, 10nM, 30nM, 100nM, 300nM, 1000nM, 3000nM, 30000nM,R2:0.987331752692992,slope:1.79353666450797,EC50 Standard Error, by the legend:Standard error of the EC50 estimation as provided by the drc package.
# [5] = test system: PLK4; conditions: compound concentrations:3nM, 10nM, 30nM, 100nM, 300nM, 1000nM, 3000nM, 30000nM,R2:0.98129496676024397,slope:1.0145275307596699,EC50 Standard Error, by the legend:Standard error of the EC50 estimation as provided by the drc package.
# [6] = test system: PRKD2; conditions: compound concentrations:3nM, 10nM, 30nM, 100nM, 300nM, 1000nM, 3000nM, 30000nM,R2:0.99348954984815097,slope:2.8520769192550901,EC50 Standard Error, by the legend:Standard error of the EC50 estimation as provided by the drc package.
# [7] = test system: PRKD3; conditions: compound concentrations:3nM, 10nM, 30nM, 100nM, 300nM, 1000nM, 3000nM, 30000nM,R2:0.98624890214185301,slope:1.3007514421669799,EC50 Standard Error, by the legend:Standard error of the EC50 estimation as provided by the drc package.
# [8] = biological target: Q6ZSR9 (human, UniProt Q6ZSR9); conditions: compound concentrations:3nM, 10nM, 30nM, 100nM, 300nM, 1000nM, 3000nM, 30000nM,R2:0.98031780619019204,slope:1.5136598557560801,EC50 Standard Error, by the legend:Standard error of the EC50 estimation as provided by the drc package.
# Chain of Q6ZSR9 (Q6ZSR9 whole entry, looked up): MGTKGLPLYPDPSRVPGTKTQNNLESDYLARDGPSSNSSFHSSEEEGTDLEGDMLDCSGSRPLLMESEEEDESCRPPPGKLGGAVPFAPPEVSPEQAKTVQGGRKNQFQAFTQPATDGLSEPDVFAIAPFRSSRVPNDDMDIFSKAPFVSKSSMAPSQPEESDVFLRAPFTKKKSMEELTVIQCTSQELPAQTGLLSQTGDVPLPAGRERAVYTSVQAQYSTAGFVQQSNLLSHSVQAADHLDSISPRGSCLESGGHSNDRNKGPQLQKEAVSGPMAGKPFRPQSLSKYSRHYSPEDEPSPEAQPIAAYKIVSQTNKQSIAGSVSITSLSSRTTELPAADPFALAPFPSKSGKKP
# [9] = test system: RET; conditions: compound concentrations:3nM, 10nM, 30nM, 100nM, 300nM, 1000nM, 3000nM, 30000nM,R2:0.99332600963227702,slope:0.91132357301438205,EC50 Standard Error, by the legend:Standard error of the EC50 estimation as provided by the drc package.
# [10] = test system: SIK2; conditions: compound concentrations:3nM, 10nM, 30nM, 100nM, 300nM, 1000nM, 3000nM, 30000nM,R2:0.98900734002019797,slope:1.1146515084845601,EC50 Standard Error, by the legend:Standard error of the EC50 estimation as provided by the drc package.
# [11] = test system: SLK; conditions: compound concentrations:3nM, 10nM, 30nM, 100nM, 300nM, 1000nM, 3000nM, 30000nM,R2:0.98664495046468503,slope:1.29889224696913,EC50 Standard Error, by the legend:Standard error of the EC50 estimation as provided by the drc package.
# [12] = test system: STK10; conditions: compound concentrations:3nM, 10nM, 30nM, 100nM, 300nM, 1000nM, 3000nM, 30000nM,R2:0.96114701391993196,slope:1.3567914051898999,EC50 Standard Error, by the legend:Standard error of the EC50 estimation as provided by the drc package.
# [13] = test system: STK11; conditions: compound concentrations:3nM, 10nM, 30nM, 100nM, 300nM, 1000nM, 3000nM, 30000nM,R2:0.98533886968205897,slope:6.0517648666997097,EC50 Standard Error, by the legend:Standard error of the EC50 estimation as provided by the drc package.
# [14] = test system: STK26; conditions: compound concentrations:3nM, 10nM, 30nM, 100nM, 300nM, 1000nM, 3000nM, 30000nM,R2:0.89438319987914305,slope:6.7801376871061398,EC50 Standard Error, by the legend:Standard error of the EC50 estimation as provided by the drc package.
# [15] = test system: STK3; conditions: compound concentrations:3nM, 10nM, 30nM, 100nM, 300nM, 1000nM, 3000nM, 30000nM,R2:0.98274097972393204,slope:1.3616846231778099,EC50 Standard Error, by the legend:Standard error of the EC50 estimation as provided by the drc package.
# [16] = test system: STK4; conditions: compound concentrations:3nM, 10nM, 30nM, 100nM, 300nM, 1000nM, 3000nM, 30000nM,R2:0.95767016983562303,slope:1.48085900140722,EC50 Standard Error, by the legend:Standard error of the EC50 estimation as provided by the drc package.
# [17] = test system: TGFBR2; conditions: compound concentrations:3nM, 10nM, 30nM, 100nM, 300nM, 1000nM, 3000nM, 30000nM,R2:0.91957544903751998,slope:0.85257672285703501,EC50 Standard Error, by the legend:Standard error of the EC50 estimation as provided by the drc package.
# [18] = test system: HSP90B1; design: species or system human, MV4-11 + K-562 + COLO205 + SK-N-BE2 + OVCAR-8; conditions: read-out: apparent Kd; compound concentrations:100 nM and 1000 nM (sheet 'Samples'); n = 1
# [19] = test system: TESK2; design: species or system human, MV4-11 + K-562 + COLO205 + SK-N-BE2 + OVCAR-8; conditions: read-out: apparent Kd; compound concentrations:100 nM and 1000 nM (sheet 'Samples'); n = 1
# [20] = test system: PRKACG; design: species or system human, MV4-11 + K-562 + COLO205 + SK-N-BE2 + OVCAR-8; conditions: compound concentrations:0.3nM, 1nM, 3nM, 10nM, 30nM, 100nM, 300nM, 1000nM,R2:0.71933853436235096,slope:7.8735043887932097,EC50 Standard Error, by the legend:Standard error of the EC50 estimation as provided by the drc package.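 Note: competition pulldown with Kinobeads ε in cell lysates, inhibitor preincubated 45 min at 4 °C, bound kinases quantified by LC–MS/MS against DMSO control.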
compound,measurement,setting,value
TAK659,EC50,[1],1020 nM
same,Kd,[1]; read-out: apparent Kd,312 nM
same,EC50,[2],336 nM
same,Kd,[2]; read-out: apparent Kd,276 nM
same,EC50,[3],639 nM
same,Kd,[3]; read-out: apparent Kd,639 nM
same,EC50,[4],201 nM
same,Kd,[4]; read-out: apparent Kd,201 nM
same,EC50,[5],148 nM
same,Kd,[5]; read-out: apparent Kd,77.2 nM
same,EC50,[6],1010 nM
same,Kd,[6]; read-out: apparent Kd,895 nM
same,EC50,[7],1410 nM
same,Kd,[7]; read-out: apparent Kd,1180 nM
same,EC50,[8],566 nM
same,Kd,[8]; read-out: apparent Kd,493 nM
same,EC50,[9],22.7 nM
same,Kd,[9]; read-out: apparent Kd,12.1 nM
same,EC50,[10],260 nM
same,Kd,[10]; read-out: apparent Kd,140 nM
same,EC50,[11],516 nM
same,Kd,[11]; read-out: apparent Kd,516 nM
same,EC50,[12],725 nM
same,Kd,[12]; read-out: apparent Kd,725 nM
same,EC50,[13],1150 nM
same,Kd,[13]; read-out: apparent Kd,1150 nM
same,EC50,[14],363 nM
same,Kd,[14]; read-out: apparent Kd,275 nM
same,EC50,[15],742 nM
same,Kd,[15]; read-out: apparent Kd,683 nM
same,EC50,[16],628 nM
same,Kd,[16]; read-out: apparent Kd,567 nM
same,EC50,[17],3720 nM
same,Kd,[17]; read-out: apparent Kd,2960 nM
Cc1cccc(-c2nc(Nc3ccncc3)c3sccc3n2)n1 [GW869641X],potency estimated from few doses,[18],1250 nM
same,potency estimated from few doses,[19],1880 nM
CCn1c(-c2nonc2N)nc2c(C#CC(C)(C)O)nc(OCCNC)cc21.Cl [GSK949675A],EC50,[20],303 nM
same,Kd,[20]; read-out: apparent Kd,262 nM
CCn1c(-c2nonc2N)nc2c(C#CC(C)(C)O)nc(OCCN)cc21.CCn1c(-c2nonc2N)nc2c(C#CC(C)(C)O)nc(OCCN)cc21.Cl.Cl [GSK902056A],potency estimated from few doses,[18],769 nM
Nc1nc(Nc2ccccc2)cc(-c2ccc3c(N)n[nH]c3c2)n1 [GSK2225749A],potency estimated from few doses,[19],1620 nM
